Screening results as filed in PubChem.
Cycloheximide cs – counter-screen hit for Shiga toxin inhibitors, cycloheximide; cell reporter, cycloheximide protein synthesis inhibition counterscreen; max response, %; 12% of 300,000 active; AID 2314; in the data active means max response mostly above about 13%, no sharp cut-off; inactive means mostly below about 14%; further: read at 38.3 µM for the half of the compounds with a filed dose
Shiga toxin inh – blocks Shiga toxin action in Vero cells | Vero cells, Shiga toxin protein synthesis inhibition reporter | inhibition, % at 38.7 µM | AID 2315 | 9.2% of 290,000 active; in the data active means inhibition mostly above about 28%, no sharp cut-off; inactive means mostly below about 43%
LmPK inh – inhibitors of Leishmania mexicana pyruvate kinase. Q27686. purified LmPK, Kinase-Glo ATP luminescence, 1 h. Potency, µM (series often up to 57.5 µM), usual class: inhibitors. 0.37% of 290,000 active
Target sequence (Q27686 whole entry, looked up): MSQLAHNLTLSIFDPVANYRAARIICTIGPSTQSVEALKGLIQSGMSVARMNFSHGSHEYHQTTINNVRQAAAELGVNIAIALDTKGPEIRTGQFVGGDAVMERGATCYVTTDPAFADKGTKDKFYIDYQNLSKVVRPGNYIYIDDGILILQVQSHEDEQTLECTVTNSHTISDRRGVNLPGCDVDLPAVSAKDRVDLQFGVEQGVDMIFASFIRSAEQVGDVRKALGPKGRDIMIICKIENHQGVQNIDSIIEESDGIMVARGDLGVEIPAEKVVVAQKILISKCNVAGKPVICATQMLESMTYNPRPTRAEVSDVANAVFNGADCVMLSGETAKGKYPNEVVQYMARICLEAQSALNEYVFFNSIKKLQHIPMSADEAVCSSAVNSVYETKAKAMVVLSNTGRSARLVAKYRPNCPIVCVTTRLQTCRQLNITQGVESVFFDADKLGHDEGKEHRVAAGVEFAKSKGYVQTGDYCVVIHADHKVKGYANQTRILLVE
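qHTS format; LmPK 0.1 nM; substrates PEP 0.5 mM and ADP 0.1 mM. One-hour room-temperature incubation, then coupled luciferase luminescence; 0.5 nM enzyme wells mark activation.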
Pf growth 48h – inhibits P. falciparum growth in the first generation, 48 h; Potency, µM (highest dose often 28.7 µM), actives largely listed as inhibitors; AID 504832; P. falciparum luciferase growth in erythrocytes, 48 h; 5.9% of 310,000 active
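A one-generation exposure of luciferase-tagged malaria parasites in RPMI 1640/Albumax erythrocyte culture, 37 C and 5% CO2. Inhibition is inferred from decreased luminescence after adding detection reagent.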
Pf growth 96h – P. falciparum growth inhibition at 96 hours; Potency, µM (series often up to 28.7 µM), most hits filed as inhibitors; 6.9% of 320,000 active; P. falciparum luciferase reporter growth, 96 h
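Parasite growth measured via integrated firefly luciferase reporter in P. falciparum. Infected erythrocytes at 2% hematocrit, 0.05% parasitemia final were treated 96 hours at 37 C under 5% CO2, and luminescence was read.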
Of the large screens only hits and unclear results are named; the others gave an inactive call. An excerpt weighted towards active compounds, which were near 22% of everything screened. Unless noted, the call rests on the fitted dose curve; in most records, active means well fitted inhibition curve with a large enough effect; inconclusive means small, poorly fitted or top-dose-only effect, or another doubt; inactive means no such curve, though single readings can be large or run the other way.

CC(=O)Nc1ccc(-c2csc(NC(C)c3ccccc3)n2)cc1 (stereo not given)	none
COc1ccc(/C(N)=N/OC(=O)c2cccc([N+](=O)[O-])c2C)cc1OC	Pf growth 96h 13µM (no result: Pf growth 48h)
CCOc1ccccc1N(CC(=O)Nc1cc(OC)ccc1OC)S(=O)(=O)c1ccccc1	Pf growth 48h inconclusive
Cn1nc(OC(=O)Nc2ccc(F)cc2)cc1C(F)(F)F	none (no result: Pf growth 96h)
CC(C)CNC(=S)NC(=O)c1ccccc1Cl	Cycloheximide cs 39.6, Shiga toxin inh 43.5
COc1ccc(-c2cn[nH]c2-c2ccc(OCc3ccccc3)cc2O)cc1OC	Pf growth 48h 8.3µM
N#CC1=C(N)N2C(=C(C#N)C1c1ccc(Br)cc1)Nc1ccccc12 (stereo not given)	Pf growth 48h inconclusive, Pf growth 96h 9.3µM
Cc1ccc(Nc2nc(N)nc(-c3oc4ccccc4c3C)n2)cc1	Cycloheximide cs 23.0, Shiga toxin inh 46.0, Pf growth 48h inconclusive
Cc1cc(NS(=O)(=O)c2ccc(Nc3nc(-c4ccc(O)cc4)cs3)cc2)no1	none
CCn1cc(CN2CCC(n3nccc3NC(=O)CCOc3ccccc3)CC2)cn1	Pf growth 96h inconclusive
COc1ccc(Cl)cc1NS(=O)(=O)c1c(C)[nH]c(=O)[nH]c1=O	none
Cc1cc(=O)oc2c1c(C)nn2-c1ccc(Br)cc1	Pf growth 96h 2.94µM
O=c1c2ccccc2nc(-c2cccc(Cl)c2)n1O	none
Cc1ccccc1-c1ccc(CN2CCN(C)C(CCO)C2)cc1 (stereo not given)	Cycloheximide cs 11.2, Shiga toxin inh 19.4, Pf growth 48h inconclusive, Pf growth 96h inconclusive
O=C(Nc1cccc(C(F)(F)F)c1)c1ccco1	Cycloheximide cs 11.5
COc1ccccc1NC(=O)CSc1nnc(-c2ccccn2)o1	none
CC1(C)CC(=O)C(N=Nc2ccc(C(F)(F)F)cc2[N+](=O)[O-])=C(O)C1	Pf growth 48h inconclusive
COC(=O)C1=C(C)NC2=C(C(=O)CC(C)(C)C2)C1c1cn(Cc2ccc(Br)cc2)nc1-c1ccccc1 (stereo not given)	Pf growth 48h 13.1µM, Pf growth 96h inconclusive
COc1ccc(-c2noc(C3CCCN(C(=O)c4ccc(C)cc4)C3)n2)cc1 (stereo not given)	none
Cc1cc(C)c2[nH]c(O)c(N=NC(=S)NCC3CCCO3)c2c1 (stereo not given)	Pf growth 48h inconclusive, Pf growth 96h inconclusive
CCOc1ccc(NC(c2ccccn2)c2oc(CO)cc(=O)c2O)cc1 (stereo not given)	Cycloheximide cs 46, Shiga toxin inh 81, Pf growth 96h inconclusive
CCN1CCN(CC(=O)N/N=C/c2ccc(F)cc2F)CC1	none
CN(C)Cc1nc2ccccc2c(=O)n1Cc1nc(C(C)(C)C)cs1	Pf growth 48h 13.1µM
NS(=O)(=O)c1ccc(CCNC(=O)COC(=O)Cc2c(F)cccc2Cl)cc1	none
Cc1ccc(-n2nc(C(=O)c3ccccc3)n3c(=O)cc(-c4ccccc4)nc23)cc1	none
Cc1ccc2nc(SCC(=O)Nc3ccc4c(c3)OCCO4)[nH]c2c1	Cycloheximide cs 26.4 (no result: Pf growth 48h)
Cc1cc(N2CCOCC2)n2nc(C)c(-c3ccccc3)c2n1	none (no result: Pf growth 96h)
Cc1cc(/C=N/n2c(COc3ccccc3C)nc3ccccc3c2=O)c(O)c([N+](=O)[O-])c1	Cycloheximide cs 62, Shiga toxin inh 57, Pf growth 48h 3.3µM, Pf growth 96h inconclusive
N=C1C(c2ccccc2)=C(O)CN1c1cccc(S(=O)(=O)NCc2ccco2)c1	none
CC(C)N(C(=O)Cn1cc(SCC(=O)NCC2CCCO2)c2ccccc21)C(C)C (stereo not given)	none
COc1cc(NC(=O)COC(=O)Cc2ccsc2)cc(OC)c1	none (no result: Cycloheximide cs, Shiga toxin inh, LmPK inh)
O=C(/C=C/c1cccs1)NC1CC1	Cycloheximide cs 19
COC(=O)c1oc2ccc(OC)cc2c1N	Cycloheximide cs 28.3, Shiga toxin inh 63.4
O=C(CSc1nc2ccccc2[nH]1)Nc1ccccc1N1CCOCC1	none (no result: Pf growth 96h)
CCn1nc(NC(=O)c2ccco2)c2cc3ccccc3nc21	Pf growth 96h 9.3µM (no result: Pf growth 48h)
N#Cc1c(C(F)(F)F)cc(-c2ccccc2)nc1SCC(=O)Nc1sc2c(c1C#N)CCC2	Pf growth 48h inconclusive, Pf growth 96h 11.7µM
N#C/C(=C\C=C\c1ccccc1)C(=O)N1CCCC1	Cycloheximide cs 21.7, Shiga toxin inh 70.4, Pf growth 48h 7.38µM, Pf growth 96h inconclusive
CCOC(=O)CSc1nc2c(sc(=S)n2Cc2ccco2)c(=O)n1-c1ccccc1	Pf growth 48h inconclusive, Pf growth 96h inconclusive
O=C(Nc1ccc(C(=O)N2CCCC2)cc1)Nc1ccc(Cl)cc1Cl	none
CCC1CCCCN1C(=O)CSc1nnc(-c2ccco2)o1 (stereo not given)	Cycloheximide cs 37.3, Shiga toxin inh 62.2
CCOc1ccc2nc(NS(=O)(=O)c3cccs3)sc2c1	none (no result: Shiga toxin inh)
Cc1cccc(OCc2nn[nH]n2)c1C	none
Cc1cc(-c2onc(C)c2C(=O)O)no1	none
O=C(NCc1ccccc1)NC1CCCCC1	Cycloheximide cs 38, Shiga toxin inh 42 (no result: Pf growth 48h)
Cc1ccc(C2C(C=Nc3c(C)n(C)n(-c4ccccc4)c3=O)=C(c3ccccc3)Oc3ccccc32)cc1 (stereo not given)	Pf growth 48h 8.3µM, Pf growth 96h 4.1µM
CCC1CCCCN1C(=O)CSc1nnc(-c2cccc(Cl)c2)o1 (stereo not given)	Cycloheximide cs 28.5, Shiga toxin inh 98.2
O=C(NC1CC2CCCC(C1)N2Cc1ccc(F)cc1)c1ccc(F)cc1 (stereo not given)	Pf growth 48h inconclusive
COc1cc(OC)cc(OC(=O)c2ccc3c(=O)n4c(nc3c2)CCC4)c1	none (no result: Cycloheximide cs, Shiga toxin inh, LmPK inh)
CC(C)(C)c1ccc(C(=O)N2CCC(C(=O)NCC3CCCO3)CC2)cc1 (stereo not given)	Cycloheximide cs 20
O=C(CSc1nccn1Cc1ccccc1)Nc1nccs1	Cycloheximide cs 37, Shiga toxin inh active
COC(=O)c1ccc(CO/N=C/c2ccccc2OC)cc1	none
COc1cccc(CNC(=O)CCl)c1	Pf growth 48h inconclusive, Pf growth 96h 10.4µM
COc1ccc(-n2nnnc2SCC(=O)NC(=O)Nc2ccc3c(c2)OCCO3)cc1	Cycloheximide cs 21.2, Shiga toxin inh 92.0 (no result: Pf growth 96h)
Cc1nc(CSc2nnc(C)s2)cs1	Pf growth 96h inconclusive
CC(=O)Nc1cccc(-c2csc(N)n2)c1	Pf growth 96h inconclusive
C#CCOCCOCCOCCNc1nc(N2CCN(C(=O)[C@H](CCC(=O)O)n3cc(C(N)CO)nn3)CC2)nc(N2CCN(C(=O)[C@H](CCC(=O)O)n3cc(C(N)[C@H](C)CC)nn3)CC2)n1 (stereo not given in full)	none
CNC(=S)N(C)CCc1cc2c(c(OC)c1C=C1C(=O)NC(=O)NC1=O)OCO2	Pf growth 48h inconclusive, Pf growth 96h 5.2µM
CCC(=O)N1CCN(c2ccc(NC(=O)COc3ccccc3[N+](=O)[O-])cc2)CC1	Pf growth 48h inconclusive
